# Screening results deposited in PubChem by several laboratories.
# BJeLR viability: BJeLR cell viability loss. BJeLR (HRASV12) viability, CellTiter-Glo ATP luminescence, 48 h. inhibition, % (concentration not given with the values). 300,000 compounds, 0.17% hits; in the data active = inhibition above about 50%
# Vc quorum ag-1: induces V. cholerae light production without autoinducers; activation, % at 18.7 µM; V. cholerae BH1578 lux reporter, luminescence, 6 h; 350,000 compounds, 0.16% hits; in the data active = activation mostly above about 9.7%, no sharp cut-off
# MazEF act: MazEF (E. coli) toxin RNase activation; P0AE70; FAM/BHQ RNA-DNA oligo cleavage fluorescence, 5 h; activation, % at 20 µM; 350,000 compounds, 0.32% hits; AID 504720; in the data active = activation above about 50%
# Target sequence (P0AE70 whole entry, looked up): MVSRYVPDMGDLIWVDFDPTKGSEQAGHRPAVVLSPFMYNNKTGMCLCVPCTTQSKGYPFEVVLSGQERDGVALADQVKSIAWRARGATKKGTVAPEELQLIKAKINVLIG
# PfHsp40 yeast: rescue of PfHsp40-mediated yeast toxicity | 340,000 compounds, 0.68% hits | growth rescue, % at 12.5 µM | S. cerevisiae expressing PfHsp40, growth rescue, ATP luminescence; in the data active = growth rescue above about 28%, passing the limit was not always enough;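 also: yeast W303a lacking pdr1 and pdr3 grown in galactose medium; growth measured after three days at 30 °C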
# DUSP3 inh: inhibitors of human VHR1 phosphatase (DUSP3); 290,000 compounds, 0.52% hits; P51452; recombinant VHR phosphatase, pNPP absorbance; inhibition, % at 13.3 µM; AID 1654; in the data active = inhibition above about 50%
# Target sequence (P51452 whole entry, looked up): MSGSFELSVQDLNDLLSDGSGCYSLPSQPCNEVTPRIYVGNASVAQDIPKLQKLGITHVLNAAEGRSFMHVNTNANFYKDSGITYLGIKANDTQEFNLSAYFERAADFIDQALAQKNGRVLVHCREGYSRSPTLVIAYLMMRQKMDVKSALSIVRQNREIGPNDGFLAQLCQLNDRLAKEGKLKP
# 3CLpro inhibitor: SARS-CoV 3CLpro protease inhibition; P0C6X7; recombinant SARS-CoV 3CLpro, quenched FRET peptide cleavage; inhibition, % at 6 µM; 290,000 compounds, 0.14% hits; AID 1706; in the data active = inhibition above about 12%
# Vc quorum ag-2: induces V. cholerae light production without autoinducers | V. cholerae BH1578 lux reporter, luminescence, 6 h | shares compounds with Vc quorum ag-1 | 620 tested, under 10 active | activation, % at 50 µM; call rule not given here
# * = called active by the depositor; i = inactive; nt = no result given. Compounds with a hit are over-represented: about 1.7% of the library has one in this group of screens.
SMILES,BJeLR viability,Vc quorum ag-1,MazEF act,PfHsp40 yeast,DUSP3 inh,3CLpro inhibitor,Vc quorum ag-2
COCC(=O)Nc1ncc(S(=O)(=O)c2ccc([N+](=O)[O-])cc2)s1,-5,i,3,-1,34,0,nt
Cc1onc(-c2ccccc2)c1NC(=O)OC(C)c1cccnc1 (configuration not stated),nt,-5,-2,nt,nt,nt,nt
CCOC(=O)c1c(C)[nH]c(C)c1C(=O)CSc1nc2ccccc2n1CCOC,-3,1,-1,0,-9,0,nt
CCCCC(=O)NNC(=S)NC(=O)c1ccc([N+](=O)[O-])cc1,3,i,7,0,12,5,nt
O=C(CN1C(=O)NC2(CCc3ccccc32)C1=O)NCc1ccc(Cl)cc1 (configuration not stated),nt,-1,-1,0,nt,nt,nt
CCN(CC)C(=O)c1csc(COCCO)n1,nt,i,nt,nt,nt,nt,nt
CCCC(=O)N1CCC1(C)C(=O)Nc1cc(OC)c(OC)c(OC)c1 (configuration not stated),nt,0,nt,nt,nt,nt,nt
O=C(Oc1ccc2ccc(OC(=O)N3CCOCC3)cc2c1)N1CCOCC1,7,17*,3,-1,-1,3,11
Cc1ccc2onc(CC(=O)O)c2c1,15,24,2,0,8,2,0
Cc1cccc(CCNC(=O)C2CCC(=O)N(Cc3ccc(Cl)cc3)C2)n1 (configuration not stated),-3,i,6,1,12,1,nt
COC(=O)COc1ccc(NC(=O)Cn2nc(-c3ccccc3)c3ccccc3c2=O)cc1,1,0,-46,-1,7,4,nt
Cc1ccccc1-n1ccnc1SCC(=O)NCC1CCCO1 (configuration not stated),-6,15*,-1,20,4,-1,0
Cc1ccc(OCCN2CCC2(C)C(=O)Nc2ccc3c(c2)OCO3)cc1 (configuration not stated),nt,-1,nt,nt,nt,nt,nt
Cc1noc(C)c1CSCC(=O)Nc1nc2ccc(S(C)(=O)=O)cc2s1,-7,i,5,-2,nt,nt,nt
CCOC(=O)c1c(NC(=O)c2cccs2)sc(C)c1CC,-3,114*,-12,3,14,-3,1
Cc1cc(C)nc(NS(=O)(=O)c2ccc(NC(=O)c3cc(-c4ccccc4)nc4ccccc34)cc2)n1,-1,i,1,1,12,6,nt
CC1CCCCC1NC(=O)CCn1ccc2cc(S(=O)(=O)N3CCCC3)ccc21 (configuration not stated),-5,-3,5,1,4,-1,nt
CC(=O)NC(c1cccc(F)c1)c1nc(-c2cccs2)cs1 (configuration not stated),nt,i,nt,nt,nt,nt,nt
O=C(Cc1ccc(Cl)cc1)Nc1ccc(Cl)cn1,-11,0,5,0,25,-1,nt
CC(=O)Nc1cccc(C(=O)N/N=C/c2ccc(F)cc2)c1,1,-6,4,0,1,2,nt
O=C(NCc1ccc2c(c1)OCO2)c1ccccc1,0,0,-1,0,9,2,nt
O=C(c1ccc2ncsc2c1)N1CCCCC1,-2,i,0,-1,42,-5,nt
